# NPR1 antag: Natriuretic polypeptide receptor (hNpr1) antagonism - Primary qHTS; hit rate 1.6% among 76,000; Potency, µM (highest dose often 46.3 µM), without a hit: top-dose activity change, negative = inhibition, hits mostly inhibitors; HEK293 hNpr1 GloSensor cGMP, ANP-stimulated luminescence; AID 1347048, 2019; Atrial natriuretic peptide receptor 1 (Homo sapiens), P16066; calls by dose curve; also: nearly all actives have a fitted effect of over 60% in size
#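 HEK293 cells stably expressing human Npr1 and cGMP GloSensor pGS-40F, loaded 2 h with 2% GloSensor reagent, given compound 30 min at room temperature. Luminescence read before and 20 min after 0.1 nM hNppA.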
# FLuc inh: Firefly luciferase inhibition profiling of diverse chemical library using quantitative high-throughput screening; purified P. pyralis luciferase, luminescence, biochemical; Potency, µM (series often up to 115 µM), usual class: inhibitors; hit rate 2.5% among 76,000; AID 1347043, 2019; also: nearly all actives have a fitted effect of over 65% in size
#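 Cell-free enzyme assay, 10nM P. pyralis luciferase, luciferin and ATP each at 10uM. Inhibition profiled over a 6-point titration, read as luminescence.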
# HEK cytotox: Cytotoxic Profiling in HEK 293 Cell Line of Diverse Libraries Using Quantitative High-Throughput Screening | HEK 293 viability, ATP luminescence (CellTiter-Glo), 48-72 h | Potency, µM (titrated, usually from 115 µM), without a hit: top-dose activity change, negative = cytotoxicity, most hits filed as inhibitors | hit rate 6.6% among 94,000 | AID 1345083, 2018; also: nearly all actives have a fitted effect of over 60% in size
#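 Read-out: CellTiter-Glo ATP luminescence. Cells: HEK 293, 250 cells/well. Exposure: 48 or 72 hr, 37 degree Celsius.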
# NIH3T3 tox: Cytotoxic Profiling in NIH 3T3 Cell Line of Diverse Libraries Using Quantitative High-Throughput Screening. NIH 3T3 viability, CellTiter-Glo ATP luminescence, 48-72 h. Potency, µM (doses to about 96.7 µM), for the others: at the highest dose activity change, negative = cytotoxicity, most hits filed as inhibitors. hit rate 4.3% among 94,000; also: nearly all actives have a fitted effect of over 55% in size
#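 Luminescent ATP readout (CellTiter-Glo, 10 min RT) after 48 or 72 hr compound exposure of NIH 3T3 cells seeded at 400 cells/well in 1536-well format; quantitative HTS.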
# An asterisk follows results filed as active; i = inactive; ? = inconclusive; / = no result given; ! = a repeat was not active; [ ] = dose if it differs, or a comment. This is a sample that favours compounds with a hit; in the whole collection about 11% have one here. Unless noted, calls follow the shape of the dose curve; as a rule, active = well fitted curve in the direction sought with a large enough effect; inconclusive = small, poorly fitted or top-dose-only effect, or another doubt; inactive = no such curve, though single readings can be large; an effect the other way counts as inactive or inconclusive. % is scaled to controls: 0 for no effect and ±100 for the full control effect; potency is read from the fitted curve at half-maximal effect.
SMILES,NPR1 antag,FLuc inh,HEK cytotox,NIH3T3 tox
C[S+](=O)([O-])c1ccc(-c2nccc3c(=O)cc(-c4cccnc4)oc23)cc1,-2.7%[70.6 µM],i,?,25.1µM*
OC[C@@H]1CN(C2CCCC2)C[C@H]1c1nc(-c2ccncc2)no1,-2.3%,25.1µM*,i,-12.3%
COc1ccc(O)c(C2CC(=O)Nc3c2c(C)nn3-c2ccc(C)cc2)c1 (stereo not drawn),?,i,?,-10.3%
Cc1ccc2nc(C3CCCN(CC4CCCC4)C3)[nH]c(=O)c2c1 (stereo not drawn),-28.6%[70.6 µM],i,70.8µM*!,?
COc1cccc(-c2c(C(=O)NCC(F)(F)F)nc3sccn23)c1,/,/,-0.5%,-15.1%
O=C(c1ccccc1F)N1CCc2nc(-c3ccccc3)nc(-c3ccc(Cl)cc3)c2C1,0.6%,i,?,?
O=C(C1CC1)N1CCC(C(=O)N2CCC(N3CCOC3=O)CC2)CC1,/,/,-5.4%,i
Cc1ccccc1CNC[C@H]1Cn2c(-c3ccccc3)cnc2CO1,-4.9%[70.6 µM],i,112µM*,?
COCC(=O)N1CCCC1C(=O)N1CCC(N2CCOCC2=O)CC1 (stereo not drawn),/,/,-4.7%,-16.0%
C=CCN(C)C(=O)[C@@H](C)C1CC[C@@]2(C)Cc3sc(NCCCC)nc3[C@@H](C)[C@@H]2[C@H]1O (stereo partly drawn),-12.6%[70.6 µM],?,?,35.5µM*
O=C(COc1ccc(F)cc1)N1CC(Oc2cccc(-c3nc(-c4ccccc4)no3)c2)C1,-16.7%,?,?,?
CC(C)(C)C(=O)NC1CCN(C(=O)c2ccc(-c3cncnc3)cc2)CC1,/,/,-20.1%,-22.1%
CC(C)C[C@@H]1N[C@H](C(=O)NCCN(C)C)Cc2cn(Cc3ccccn3)c3cccc1c23,0.4%[70.6 µM],i,?,28.2µM*
CCCCN1CCN(c2nc(-c3ccccc3)nc3c2CCNC3)CC1=O,-0.9%,i,79.4µM*,?
COc1cccc(-c2ccc(CN3CCCC(NC(=O)c4ccccc4F)C3)cc2)c1 (stereo not drawn),/,/,39.8µM*,?
CC(C)(C)NC(=O)NCc1nnc2n1C(C(=O)NCc1ccc(Cl)cc1)CC2 (stereo not drawn),/,/,4.8%,-1.1%
CCC(C)C1=NS(=O)(=O)c2cc(NC(=O)c3ccco3)ccc2N1c1ccccc1 (stereo not drawn),2.4%,i,?,-29.5%
CSc1ccc(NC(=O)c2cc(-c3ccc[nH]3)n[nH]2)cc1,-2.3%,4.47µM*,-24.8%,-10.1%
COCC(=O)N1c2ccccc2CC1c1noc(C(C)C)n1 (stereo not drawn),5.0%,15.8µM*,i,-0.1%
C[S+](=O)([O-])N1CCC(Cn2ccc3c(N4CCOCC4)nc(-c4ccccc4F)cc32)CC1,-6.8%,i,?,-33.1%
COc1cc(CN2CC[C@H](c3nc4ccccc4o3)C2)cc(OC)c1OC,-22.9%[70.6 µM],i,70.8µM*,?
CCOc1ccc(C2Cn3nnc(-c4nc(-c5ccsc5)no4)c3CO2)cc1 (stereo not drawn),-6.1%,?,-18.3%,-28.0%
CN(Cc1ccc(F)cc1)C(=O)Nc1ccc(Cl)cc1,-27.8%[70.6 µM],?,89.1µM*,?
O=C(COc1ccccc1)Nc1ccc([C@@H](O)[C@H]2COCC(=O)N2CCCc2ccccc2)cc1,4.3%,i,79.4µM*,?
COC(=O)[C@@H]1Cc2c([nH]c3ccccc23)[C@H]2C[C@@H](NCCN3CCOCC3)C[C@@H](c3ccc(F)c(F)c3)N21,-18.7%,i,?,28.2µM*
O=C1CC(c2ccccc2)N(Cc2ccc3[nH]ccc3c2)CCCCCN1 (stereo not drawn),-15.0%,i,?,?

# Screening results deposited in PubChem by National Center for Advancing Translational Sciences (NCATS).
